D3 antag = antagonists of human D3 dopamine receptor. max response, negative = inhibition, %. hit rate 2.5% among 360,000. P35462. D3R cells, DiscoveRx beta-arrestin luminescence, antagonist mode; hits give low values; in the data active = max response below about -50%; inconclusive = no clear call, values can overlap the other calls; note: % is set by controls: 0 for no effect and ±100 for the full control effect
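Cells expressing the human receptor were seeded at 1500 cells/well, incubated overnight at 37 degrees C in 5% CO2, then exposed to library compounds with dopamine controls for 90 minutes at 37 degrees C before luminescent detection.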
Giardia kill = Giardia lamblia killing; Giardia lamblia trophozoite viability; activity change, % at 7.66 µM, hits read low; hit rate 0.15% among 340,000; in the data active = activity change below about -80%; inconclusive = between about -30% and that limit;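 note: parasites exposed to compound for two days anaerobically before the ATP read; % is set by controls: 0 for no effect and ±100 for the full control effect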
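Each well holds 100 Giardia trophozoites and compound. After two days (48 hrs) at 37 deg C in anaerobic conditions, ATP is quantified by luminescence.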
DRD3 agonist = activates the human D3 dopamine receptor | P35462 | D3R DiscoveRx beta-arrestin cells, luminescence, 90 min | max activation, % | hit rate 0.58% among 410,000 | AID 652048; in the data active = max activation above about 30%; note: 0% is about no effect
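Cells at 1500/well, incubated overnight, then treated with pinned compounds (dopamine as control) for 90 min at 37 degrees C. DiscoveRx reagent added for 30 - 60 minutes at room temperature; luminescence read.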
B2AR arrestin = recruits beta-arrestin to the human beta2-adrenergic receptor | Potency, µM (series often up to 46.1 µM), inactives show at the top dose activation, usual class: activators | P07550 | hit rate 0.02% among 330,000 | beta-arrestin recruitment to beta2AR, cell-based reporter; active = well fitted activation curve with a large enough effect; inconclusive = small, poorly fitted or top-dose-only effect;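 note: potency is the fitted concentration of half-maximal effect; 0% = DMSO controls and full agonism = EC100 isoproterenol or metaproterenol; nearly all actives have a fitted effect of over 65% in size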
Target sequence (P07550 whole entry, looked up): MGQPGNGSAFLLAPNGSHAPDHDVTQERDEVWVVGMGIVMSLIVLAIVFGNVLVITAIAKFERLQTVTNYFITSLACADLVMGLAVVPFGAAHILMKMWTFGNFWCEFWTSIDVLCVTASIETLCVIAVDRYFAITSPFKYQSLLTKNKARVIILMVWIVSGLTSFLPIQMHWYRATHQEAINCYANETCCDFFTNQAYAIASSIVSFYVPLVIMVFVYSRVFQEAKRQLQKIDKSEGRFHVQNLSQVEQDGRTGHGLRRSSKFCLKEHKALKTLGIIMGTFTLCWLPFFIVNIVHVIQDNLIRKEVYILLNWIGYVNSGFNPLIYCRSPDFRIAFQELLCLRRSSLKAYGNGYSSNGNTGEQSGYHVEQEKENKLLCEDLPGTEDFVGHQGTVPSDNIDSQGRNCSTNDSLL
Active calls of the source: *; ? = inconclusive; · = no result shown. This is a sample that favours compounds with a hit; in the whole collection about 2.8% have one here.

SMILES | D3 antag | Giardia kill | DRD3 agonist | B2AR arrestin
Cc1c(CCC(=O)N2CCC(C(=O)O)(c3ccccc3)CC2)c(=O)oc2cc3oc4c(c3cc12)CCCC4 | -25 | -19 | -4 | 9%
O=C(O)c1cccc(NC(=O)c2cccc(S(=O)(=O)N3CCCCC3)c2)c1 | 6 | -6 | 7 | 0%
Cc1occc1-c1nnc(SCC(=O)c2ccc(Cl)cc2)n1C | -56* | -4 | -12 | 0%
CCCCOC(=O)c1ccc(NC(=O)c2cc3c(=O)n4cccc(C)c4nc3s2)cc1 | · | · | 8 | ·
O=C(Nc1cc(S(=O)(=O)Nc2ccc(Cl)cc2)ccc1O)c1ccc(S(=O)(=O)N2CCCCCC2)cc1 | -50* | -4 | -17 | 0%
Cn1c(CNS(=O)(=O)c2ccc(Cl)cc2)n[nH]c1=S | -60* | 16 | -3 | 0%
COc1ccccc1N1CCN(C(=O)CSc2nc3ccccc3nc2Cc2ccc(C)cc2)CC1 | · | · | 34* | ·
Fc1ccc(CN2CCN(c3ncccn3)CC2)cc1 | -17 | -3 | 51* | 0%
O=C(O)c1cccc(N/N=C/c2cc(Br)cc(Br)c2O)c1 | -64* | -5 | -7 | -1%
S=C1NC[C@H](Cc2ccccc2)N1CC1CCN(CCCC2CCCC2)CC1 | -81* | 6 | -43 | ·
COC(=O)c1ccc(C(=O)OC)c(NC(=O)CSc2cccc[n+]2[O-])c1 | ? | -5 | -11 | 5µM*
Cc1ccc(C)c(N2CCN(C(=O)CCCOc3cc(=O)n(C)c4ccccc34)CC2)c1 | 30 | 3 | 79* | 0%
OC(COc1ccc(OCC(O)CN2CCCCC2)cc1)CN1CCCCC1 (stereo unspecified) | -1 | 27 | -4 | -1%
CN(C)CC/C=C1/c2ccccc2CS(=O)(=O)c2ccccc21 | -5 | -3 | 6 | ·
O=C(NCc1cccc(F)c1)c1ccc2nc(CCc3ccccc3)oc2c1 | · | · | -6 | ·
CC(C)Cc1nn2c(=O)cc(COC(=O)c3ccccc3NC(=O)c3ccccc3)nc2s1 | · | · | -12 | ·
CN1CCCN(Cc2ccccc2Br)CC1 | -51* | 0 | -10 | 0%
CC(=O)/C=C/n1c(=S)oc2ccccc21 | -85* | -6 | -34 | ?
CSc1nc(=O)[nH]c2nc[nH]c12 | · | -17 | · | ·
CC1=C(C(=O)OCc2ccccc2)C(c2ccc(C)o2)C2=C(CCCC2=O)N1 (stereo unspecified) | 12 | -23 | 1 | 0%
C[C@H](CO)N1C[C@H](C)[C@@H](CN(C)C(=O)Nc2ccc(C(F)(F)F)cc2)Oc2ccc(NS(=O)(=O)c3ccc(F)cc3)cc2C1=O | 0 | -8 | -5 | 0%
Cc1nnc2c3ccccc3nc(Nc3ccccc3C(=O)O)n12 | · | · | 6 | ·
CCOC(=O)c1c(C)oc2nc(C)nc(NCCCN3CCN(c4ccccc4OC)CC3)c12 | · | · | -23 | ·
COCc1nnc(NC(=O)c2ccc(S(=O)(=O)N(CC(C)C)CC(C)C)cc2)o1 | 9 | 7 | 7 | 0%
COC(=O)/C(=C\C(=O)c1ccccc1)Nc1cccc(C(F)(F)F)c1 | -76* | -2 | 3 | -1%
SMILES | D3 antag | Giardia kill | DRD3 agonist | B2AR arrestin
Cc1ccccc1N=C(NOCc1ccc(Cl)cc1Cl)c1nonc1N | -85* | 6 | -28 | 0%
COc1ccc(-c2noc(Cn3c(=O)c4ccccc4n(CC(=O)Nc4cccc(C(F)(F)F)c4)c3=O)n2)cc1 | · | · | -8 | ·
COC(=O)C1=C(C)NC(C)=C(C(=O)OCCCN2CCC(c3ccccc3)(c3ccccc3)CC2)C1c1cccc([N+](=O)[O-])c1 (stereo unspecified) | · | · | 20 | ·
Cc1ccc2[nH]c(=O)c(CN(CCO)Cc3nnnn3Cc3ccco3)cc2c1 | · | -6 | · | ·
CC(C)C[C@@H]1NC(=O)[C@H](CCCN)NC(=O)[C@H](C(C)C)NC(=O)[C@@H]2CCCN2C(=O)[C@@H](Cc2ccccc2)NC(=O)[C@H](CC(C)C)NC(=O)[C@H](CCCN)NC(=O)[C@H](C(C)C)NC(=O)[C@@H]2CCCN2C(=O)[C@@H](Cc2ccccc2)NC1=O | · | · | 31* | ·
CCC(Sc1nnc(C)n2c1cc1sccc12)C(=O)Nc1ccccc1F (stereo unspecified) | · | · | -14 | ·
O=c1cc(-c2ccccc2)n(S(=O)(=O)c2ccc3ccccc3c2)o1 | -77* | -4 | -5 | ·
COc1ccc(C2/C=C\CN(C(=O)C3CCCC3)[C@H](Cc3ccccc3)C(=O)N2Cc2ccc(F)cc2)cc1 (stereo partly specified) | -68* | 23 | -22 | 0%
[O-][n+]1ccccc1SSc1cccc[n+]1[O-] | · | · | -41 | ·
Cc1ccc(C)c(OCCOCCN2CC(C)OC(C)C2)c1C (stereo unspecified) | -75* | -14 | -5 | 0%
CCc1ccc(OCC(O)CN2CCN(c3ccccn3)CC2)cc1 (stereo unspecified) | -27 | ? | 24 | 0%
Cc1cc(C(=O)OCC(=O)Nc2cccc(S(=O)(=O)N(C)C)c2)c2ccccc2n1 | 55 | 3 | 3 | 0%
CCCOc1ccc(NC(=O)CC2C(=O)N(c3ccc(F)cc3)C(=O)N2CC(C)C)cc1 (stereo unspecified) | · | · | 62* | ·
CCCN1CCc2nc(N3CCN(c4ncccn4)CC3)ncc2C1 | · | · | 0 | ·
C[C@H](CO)N1C[C@H](C)[C@@H](CN(C)S(=O)(=O)c2ccccc2)Oc2ccc(NC(=O)CCC(F)(F)F)cc2C1=O | 4 | -29 | 35* | 0%
C[C@H](CO)N1C[C@H](C)[C@@H](CN(C)S(C)(=O)=O)Oc2ccc(NC(=O)C3CCCCC3)cc2C1=O | 20 | -5 | 52* | 0%
Cc1ccc(C)c(N2CCN(C(=O)CN3CCSc4ccc(S(=O)(=O)N(C)C)cc43)CC2)c1 | · | · | -12 | ·
Cc1cc([N+](=O)[O-])cc2ncccc12 | -75* | 16 | -13 | 0%
COc1cc(CCN=Cc2cc(Cl)cc(Cl)c2O)c([N+](=O)[O-])cc1OC | -50* | · | -22 | ·
COc1ccc(N2CCN(Cc3cc4c(cc3O)CCC4)CC2)cc1 | -87* | 7 | -5 | 0%
C(=C\c1ccccc1)/CN1CCN(C(c2ccnc3ccccc23)c2nnnn2-c2ccc3c(c2)OCCO3)CC1 (stereo unspecified) | -18 | · | -10 | ·
Clc1ccc(CN2CCCCCC2)cc1 | 0 | -15 | -11 | 1%
O=[N+]([O-])c1cccc(C=NNc2ccc3ccccc3n2)c1O | -54* | 19 | -13 | ·
Cc1cccc(NC(=S)NC2CC3CCC(C2)N3Cc2ccco2)c1C (stereo unspecified) | -14 | 11 | -11 | -2%
COC(=O)c1ccccc1NC(=O)c1nc(S(=O)(=O)Cc2ccccc2)ncc1Cl | -77* | 11 | -1 | -1%
SMILES | D3 antag | Giardia kill | DRD3 agonist | B2AR arrestin
Cc1c(C(=O)OCCOc2ccccc2)[nH]c2c1C(=O)CC(c1ccccc1Cl)C2 (stereo unspecified) | · | · | -8 | ·
O=C(CNc1ccc2ccccc2c1)N/N=C/c1ccc(C(=O)O)cc1 | 0 | -1 | 3 | 0%
CC1CC(C)CN(CCCOc2ccccc2[N+](=O)[O-])C1 (stereo unspecified) | ? | 5 | -7 | -4%
Cc1cc(C(=O)NNC(=O)CCN2CCN(c3ccccc3)CC2)c2ccccc2n1 | ? | -9 | 8 | 0%
CC(C)NC(=O)N1[C@H](c2cccs2)[C@@H](C)C(=O)[C@@H](C)[C@@H]1c1cccs1 | · | · | 0 | ·
COc1cc(OC)cc(C(=O)N2CCN(Cc3ccccc3Br)CC2)c1 | 2 | -2 | -9 | -1%
